# Hits are enriched below; roughly 4% of the tested compounds scored in any of these assays.
# NALP1 yeast inh = blocks the NALP1 inflammasome reconstituted in yeast. S. cerevisiae NALP1/ASC/caspase-1 growth, X-gal OD620, 72 h. inhibition, % at 10 µM. 0.61% of 280,000 active. AID 2071; in the data active means inhibition mostly above about 24%, no sharp cut-off; inactive means mostly below about 32%
# tim10-1 inh = growth inhibitors of tim10-1 mutant yeast; S. cerevisiae tim10-1 ts strain growth, BacTiter-Glo, 24 h; inhibition, % at 20 µM; 2.2% of 330,000 active; AID 463190;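 active means inhibition of at least 40%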;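 further: mutant grown at 25 °C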
# tim23-1 inh = inhibits growth of tim23-1 mutant yeast; S. cerevisiae tim23-1 growth, BacTiter-Glo luminescence, 24 h; inhibition, % at 20 µM; 1.3% of 330,000 active; AID 463212;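 active means growth inhibition of the mutant yeast at or above 50%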;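 further: temperature-sensitive mutant grown at 25 °C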
# TIM10 inh = growth inhibitors of TIM10 yeast strain | S. cerevisiae TIM10 strain growth, BacTiter-Glo luminescence, 24 h | inhibition, % at 10 µM | 1.4% of 330,000 active;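 active means inhibition of 40% or more at the single tested concentration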;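 further: wild-type TIM10 isogenic control strain grown at permissive 25 °C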
# NLRP3 yeast inh = inhibitors of NALP3 inflammasome in yeast | AID 2825 | Yeast reconstituted NLRP3/ASC/caspase-1, beta-gal luminescence, 24 h | 0.39% of 330,000 active | inhibition, % at 10 µM;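 active means inhibition of 50% or more; inactive means inhibition below 50%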
# tim10-1 confirm = tim10-1 yeast growth inhibition, confirmed | shares compounds with tim10-1 inh | S. cerevisiae tim10-1 ts strain growth, BacTiter-Glo, 24 h | inhibition, % at 20 µM | 56% of 7,400 active;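 active means inhibition of yeast growth at or above a set limit in either of two repeat tests at 20 µM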;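 further: tim10-1 mutant grown at permissive 25 °C to find synthetic lethal compounds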
# A number is an active result; 0 = inactive; - = no result given.
SMILES,NALP1 yeast inh,tim10-1 inh,tim23-1 inh,TIM10 inh,NLRP3 yeast inh,tim10-1 confirm
CCCNC(=O)c1ccc(Cl)cc1Cl,0,97,0,0,0,0
Cc1cccc(C)c1NC(=S)NN(Cc1ccccc1)c1ccccc1,0,0,0,0,0,-
COc1ccc(C(=O)O/N=C(\N)c2ccc(Cl)cc2)cc1,0,44,0,0,0,46
Cc1ccc(-c2csc3nc[nH]c(=O)c23)cc1C,0,41.3,0,0,0,0
C/C(=N\NC(=O)Cc1csc(N2CCOCC2)n1)c1ccc(Cl)c(Cl)c1,0,41,0,0,0,0
O=c1[nH]c(CN2CCN(S(=O)(=O)c3cccs3)CC2)nc2c(Br)cc(Br)cc12,0,0,0,0,0,-
CC(=O)c1cccc(N(C(=O)CNC(=O)c2cccs2)C(C(=O)NCC2CCCO2)c2ccccc2)c1 (centres undefined),0,0,0,0,0,-
COc1ccc(C(=O)NCCS(=O)(=O)N(C)Cc2ccccc2)cc1,-,0,0,0,0,-
COc1ccc(OCC(=O)Nc2ccc(N3CCN(Cc4ccccc4F)CC3)cc2)cc1,0,0,0,0,0,-
Cc1ccc(C(=O)OCC(=O)N(CCc2ccccc2)Cc2ccccc2)cc1S(=O)(=O)N1CCOCC1,-,0,0,0,0,-
COc1cccc(-c2cc(C(=O)Nc3cc(OC)c(OC)c(OC)c3)no2)c1,0,50.5,0,0,0,41.8
Cc1ccc(N2CN=C(c3ccccc3)NC2=S)cc1,0,43.9,0,0,0,0
CCOc1cc(C2C(C#N)=C(N)OC(C)=C2C(C)=O)cc(Br)c1O (centres undefined),0,0,0,0,0,-
COc1ncccc1C(=O)NC1CCCc2c1cnn2-c1ccc(C)c(C)c1 (centres undefined),0,51.8,0,0,0,0
O=C(c1cc(N2CCOCC2)c(F)cc1[N+](=O)[O-])N1CCOCC1,0,0,0,0,0,-
CCCCn1c(=N)c(S(=O)(=O)c2ccc(Br)cc2)cc2c(=O)n3cccc(C)c3nc21,0,44,0,0,0,0
COCCNC(=O)c1cc2cc3ccc(OC)cc3nc2o1,0,0,0,0,0,-
O=C(Cn1c(NCCO)nc2ccccc21)Nc1ccc2c(c1)OCCCO2,-,0,0,0,0,-
CC(C)N(C(=S)Nc1cccc(C(F)(F)F)c1)C(C)c1ccccn1 (centres undefined),0,43,0,0,0,0
O=C(NCc1ccncc1)c1cccc(S(=O)(=O)NCc2ccccc2)c1,0,0,0,0,0,-
COc1cccc(Nc2ncnc3onc(-c4ccccc4OC)c23)c1,0,0,0,0,0,-
COc1cc(-c2nc(CN3CCCCC3CCNC(C)=O)c(C)o2)ccc1F (centres undefined),0,0,0,0,0,-
COc1ccc(S(=O)(=O)N2CCOCC2)cc1NC(=O)/C=C/c1ccccc1,-,0,0,0,0,-
Cc1nc2cc(Cl)ccc2n1-c1ccccc1,-,47,0,0,0,0
CCOC(=O)C1=C(N)Oc2ccc3ccccc3c2C1c1ccc(O)c(OC)c1 (centres undefined),0,40,0,0,0,0
SMILES,NALP1 yeast inh,tim10-1 inh,tim23-1 inh,TIM10 inh,NLRP3 yeast inh,tim10-1 confirm
CCc1cccc2c(C=C(C#N)C#N)cn(CC(=O)N3CCCCCC3)c12,0,0,0,0,0,-
Cc1sc(N)nc1-c1c(C)n(C)c2ccccc12,0,68,0,0,0,0
Cc1cccc(C(=O)Nc2cccc(C(=O)N/N=C/c3ccncc3)c2)c1,0,0,0,0,0,-
CCc1ccc(N2C(=O)CC(N3CCC(C(=O)OC)CC3)C2=O)cc1 (centres undefined),0,43,0,0,0,42
N#Cc1ccc(/C=C/C(=O)c2ccccc2)cc1,0,48,0,0,0,43
CCOC(=O)C1CCCN(C2CC(=O)N(c3ccc(C(C)C)cc3)C2=O)C1 (centres undefined),0,42,0,0,0,30
OC1CCC(NC(=S)Nc2ccc(SC(F)F)cc2)CC1 (centres undefined),0,0,0,0,0,-
CCCCCCCCCCOC(=O)Cn1c(COc2ccccc2C)[n+](C)c2ccccc21,0,70,0,0,0,0
COc1cccc(C(CNC(=O)C(c2ccccc2)c2ccccc2)N(C)C)c1 (centres undefined),0,0,0,0,0,-
CCOC(=O)Nc1nc(-c2ccc(Cl)cc2Cl)cs1,0,40,0,0,0,0
CN(C)/N=C/C=C1\CCC/C(=C\c2ccc(F)c(F)c2)C1=O,0,46.0,0,0,0,47.9
CCCCNC(=O)Oc1ccc(C(=O)N2c3ccccc3NC(=O)C2C)cc1 (centres undefined),0,0,0,0,0,-
Cc1ccccc1C(=O)O/N=C(\N)c1ccc([N+](=O)[O-])cc1,0,53,0,0,0,62
COc1cc(C(c2c(C)[nH][nH]c2=O)c2c(C)[nH][nH]c2=O)ccc1OCc1ccc([N+](=O)[O-])cc1,0,57,0,0,0,51
CCn1c(=O)n(CC)c2cc(N3CCCC3)c(NC(=O)c3cccc(OC)c3)cc21,0,47,0,0,0,0
CCOC(=O)c1cccc(NC(=O)c2ccc(-n3cnnn3)cc2)c1,-,0,0,0,0,-
CCCCc1cc(=O)oc2cc(C)cc(OCC(=O)Nc3ccccn3)c12,0,0,0,0,0,-
CCOC(=O)C1(Cc2cccc(Cl)c2)CCCN(C(=O)CCSC)C1 (centres undefined),0,0,0,0,0,-
Cc1ccc(C(c2c(C)[nH][nH]c2=O)c2c(C)[nH][nH]c2=O)cc1,0,42,0,0,0,0
O=C(Nc1ccc(Cl)cc1Cl)c1cc2ccccc2o1,0,0,0,0,0,-
O=C(Nc1cc(Sc2ccccn2)cc([N+](=O)[O-])c1)c1cccc(F)c1,0,44,0,0,0,53
Cc1cc(=O)n2c3c(sc2n1)C(=O)N(Cc1ccccc1)C3=O,0,40,0,0,0,34
COc1ccc(-c2[nH]ncc2N=Nc2ccccc2)cc1,0,58,0,0,0,37
CS(=O)(=O)c1ccc(CNC(=O)C2(C(F)(F)F)C/C(=C\Cc3ccccc3)CCCO2)cc1 (centres undefined),-,0,0,0,0,-
[O-][n+]1c2ccccc2c2n1CCCN=C2c1ccc(Cl)cc1,-,0,0,0,0,-
SMILES,NALP1 yeast inh,tim10-1 inh,tim23-1 inh,TIM10 inh,NLRP3 yeast inh,tim10-1 confirm
O=[N+]([O-])c1cccc(/C=C/c2ccccn2)c1,0,0,0,0,0,-
CC(C)(C)c1nn(-c2ccccc2)c2[nH]c(=O)c(CNCc3ccc4c(c3)OCO4)cc12,0,44,0,0,0,32
C=C(C)C1CC=C(C)/C(=N/NC(=O)CNc2ccc(C)cc2C)C1 (centres undefined),0,-,-,-,-,-
O=C(COc1ccc(F)cc1Cl)NC1CCCCCC1,-,0,0,0,0,-
CCCNC(=O)Nc1nc2ccccc2s1,-,0,0,0,0,-
O=c1[nH]c(NNC(=S)NCc2ccccc2)nc2c1C1(CCCCC1)Cc1ccccc1-2,0,43,0,0,0,0
CC1Cc2cccc3c(O)c(C(=O)c4nn[nH]n4)c(=O)n1c23 (centres undefined),0,0,0,0,0,-
CN(C)CCCN1c2ccccc2CCc2ccc(Cl)cc21,0,53,0,0,0,32
